# Activity calls are given as the source filed them. The calls were made as follows: active = hit-call score of the fitted dose curve at least 0.9, where 1 is the maximum; inactive = score below 0.9.
# Read-out: DNA damage-inducible transcript 3 (DDIT3), DDIT3 (gene 1649)
# Assay: LTEA_HepaRG_DDIT3: Life Technologies and Expression Analysis (LTEA) Assay for DNA damage-inducible transcript 3 (DDIT3) using HepaRG (AID 2283488)
# Settings: mRNA level, 48 h; actives raise or lower the signal
# Method in brief: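 qRT-PCR readout (Fluidigm TaqMan), housekeeping-normalized to ACTB, GAPDH, POLR2A. HepaRG cells, 48 h exposure, 8-point half-log series from 100 uM in 0.5% DMSO, duplicates. Gain or loss of signal fitted against DMSO baseline.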
Compound,outcome,AC50
COC(=O)CCCC(=O)OC,inactive,
O=C(O)CN(CC(=O)O)CC(=O)O,inactive,
CCc1nc(N)nc(N)c1-c1ccc(Cl)cc1,,77.8 µM (active)
CC(C)c1cccc(C(C)C)c1NC(=O)NS(=O)(=O)c1cc(C(C)(C)O)co1,inactive,
Oc1ccc(O)cc1,inactive,
NC=O,inactive,
CC(=O)S[C@H](C(=O)N[C@H]1Cc2ccccc2[C@H]2CCC[C@@H](C(=O)O)N2C1=O)C(C)C,inactive,
CC(=O)CC(c1ccccc1)c1c(O)c2ccccc2oc1=O (stereo not given),inactive,
NCCOCCOCCN,inactive,
O=C(O)c1[nH]n(-c2ccc(S(=O)(=O)O)cc2)c(=O)c1N=Nc1ccc(S(=O)(=O)O)cc1,inactive,
CCc1cc(C2=C(C(=O)O)N(c3ccccc3C(F)(F)F)S(=O)(=O)c3ccccc32)cc2c1OCO2,,82.1 µM (active)
CCCCCCCCCC[N+](C)(C)[O-],inactive,
CN(C)CCCN1c2ccccc2Sc2ccc(Cl)cc21,,61.3 µM (active)
CSc1ccc(Oc2ccc(S(N)(=O)=O)cc2CN(C)C)cc1C,,75.2 µM (active)
CCCCOC(=O)CCCCC(=O)OCCCC,inactive,
COc1ccc(C(=O)Nc2nc3ccccc3c(NCc3ccccc3)c2C#N)cc1,inactive,
CN(C)C(=O)NC1(c2ccccc2)CCN(CC[C@@]2(c3ccc(F)c(F)c3)CN(C(=O)c3ccccc3)CCO2)CC1,,56.6 µM (active)
Cc1cc(Cc2ccc(N)c(C)c2)ccc1N,inactive,
Cc1cc(SC2=C(O)C[C@@](CCc3ccc(N)cc3)(C(C)C)OC2=O)c(C(C)(C)C)cc1CO,inactive,
CCCCCCC(C=O)=Cc1ccccc1,inactive,
O=C1O[C@H]([C@H](O)CO)C(O)=C1O,inactive,
CCC(C)N(C)C(=O)c1cc2ccccc2c(-c2ccccc2Cl)n1 (stereo not given),,46.6 µM (active)
OCC(O)CO,inactive,
CCCCc1nc2cccnc2n1Cc1ccc(-c2ccccc2-c2nnn[nH]2)cc1,inactive,
O=C(O)CC(O)(CC(=O)O)C(=O)O,inactive,
O=Cc1ccccc1C=O,inactive,
CC1(C)C(=O)NC(=O)N1CO,inactive,
CCCC[C@H]1CN(CC2CCOCC2)C(=O)OC12CCN(C1(C)CCN(C(=O)c3c(C)ncnc3C)CC1)CC2,inactive,
C#CC(O)C(CC)CCCC (stereo not given),inactive,
Cc1ccc(C(C)(C)C)c(O)c1,inactive,

# Read-out: Pro-epidermal growth factor (Homo sapiens) (UniProt P01133)
# Assay: LTEA_HepaRG_EGF: Life Technologies and Expression Analysis (LTEA) Assay for Epidermal growth factor (EGF) using HepaRG (AID 2283489)
# Settings: mRNA level, 48 h; actives raise or lower the signal
# Method in brief: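 Concentration-response mRNA assay: HepaRG cells dosed 48 h (max 100 uM, 0.5% DMSO), EGF measured by qRT-PCR and normalized to ACTB/GAPDH/POLR2A.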
Compound,outcome,AC50
COC(=O)CCCC(=O)OC,inactive,
O=C(O)CN(CC(=O)O)CC(=O)O,inactive,
CCc1nc(N)nc(N)c1-c1ccc(Cl)cc1,inactive,
CC(C)c1cccc(C(C)C)c1NC(=O)NS(=O)(=O)c1cc(C(C)(C)O)co1,inactive,
Oc1ccc(O)cc1,inactive,
NC=O,inactive,
CC(=O)S[C@H](C(=O)N[C@H]1Cc2ccccc2[C@H]2CCC[C@@H](C(=O)O)N2C1=O)C(C)C,inactive,
CC(=O)CC(c1ccccc1)c1c(O)c2ccccc2oc1=O (stereo not given),inactive,
NCCOCCOCCN,inactive,
O=C(O)c1[nH]n(-c2ccc(S(=O)(=O)O)cc2)c(=O)c1N=Nc1ccc(S(=O)(=O)O)cc1,inactive,
CCc1cc(C2=C(C(=O)O)N(c3ccccc3C(F)(F)F)S(=O)(=O)c3ccccc32)cc2c1OCO2,inactive,
CCCCCCCCCC[N+](C)(C)[O-],inactive,
CN(C)CCCN1c2ccccc2Sc2ccc(Cl)cc21,inactive,
CSc1ccc(Oc2ccc(S(N)(=O)=O)cc2CN(C)C)cc1C,inactive,
CCCCOC(=O)CCCCC(=O)OCCCC,inactive,
COc1ccc(C(=O)Nc2nc3ccccc3c(NCc3ccccc3)c2C#N)cc1,inactive,
CN(C)C(=O)NC1(c2ccccc2)CCN(CC[C@@]2(c3ccc(F)c(F)c3)CN(C(=O)c3ccccc3)CCO2)CC1,inactive,
Cc1cc(Cc2ccc(N)c(C)c2)ccc1N,,50 µM (active)
Cc1cc(SC2=C(O)C[C@@](CCc3ccc(N)cc3)(C(C)C)OC2=O)c(C(C)(C)C)cc1CO,,6.35 µM (active)
CCCCCCC(C=O)=Cc1ccccc1,inactive,
O=C1O[C@H]([C@H](O)CO)C(O)=C1O,inactive,
CCC(C)N(C)C(=O)c1cc2ccccc2c(-c2ccccc2Cl)n1 (stereo not given),inactive,
OCC(O)CO,inactive,
CCCCc1nc2cccnc2n1Cc1ccc(-c2ccccc2-c2nnn[nH]2)cc1,inactive,
O=C(O)CC(O)(CC(=O)O)C(=O)O,inactive,
O=Cc1ccccc1C=O,inactive,
CC1(C)C(=O)NC(=O)N1CO,inactive,
CCCC[C@H]1CN(CC2CCOCC2)C(=O)OC12CCN(C1(C)CCN(C(=O)c3c(C)ncnc3C)CC1)CC2,inactive,
C#CC(O)C(CC)CCCC (stereo not given),inactive,
Cc1ccc(C(C)(C)C)c(O)c1,inactive,

# Read-out: Early growth response protein 1 (EGR1) transcription factor, EGR1 (gene 1958)
# Assay: LTEA_HepaRG_EGR1: Life Technologies and Expression Analysis (LTEA) Assay for Early growth response protein 1 (EGR1) transcription factor using HepaRG (AID 2283490)
# Settings: mRNA level, 48 h; actives raise or lower the signal
# Method in brief: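 EGR1 transcript levels quantified by qRT-PCR (Fluidigm arrays) against three housekeeping genes after 48 h chemical exposure of HepaRG cells. Eight-point half-log series topping at 100 uM, 0.5% DMSO vehicle, analyzed for gain or loss.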
Compound,outcome,AC50
COC(=O)CCCC(=O)OC,inactive,
O=C(O)CN(CC(=O)O)CC(=O)O,inactive,
CCc1nc(N)nc(N)c1-c1ccc(Cl)cc1,inactive,
CC(C)c1cccc(C(C)C)c1NC(=O)NS(=O)(=O)c1cc(C(C)(C)O)co1,inactive,
Oc1ccc(O)cc1,inactive,
NC=O,inactive,
CC(=O)S[C@H](C(=O)N[C@H]1Cc2ccccc2[C@H]2CCC[C@@H](C(=O)O)N2C1=O)C(C)C,inactive,
CC(=O)CC(c1ccccc1)c1c(O)c2ccccc2oc1=O (stereo not given),inactive,
NCCOCCOCCN,inactive,
O=C(O)c1[nH]n(-c2ccc(S(=O)(=O)O)cc2)c(=O)c1N=Nc1ccc(S(=O)(=O)O)cc1,inactive,
CCc1cc(C2=C(C(=O)O)N(c3ccccc3C(F)(F)F)S(=O)(=O)c3ccccc32)cc2c1OCO2,,9.92 µM (active)
CCCCCCCCCC[N+](C)(C)[O-],inactive,
CN(C)CCCN1c2ccccc2Sc2ccc(Cl)cc21,,88.2 µM (active)
CSc1ccc(Oc2ccc(S(N)(=O)=O)cc2CN(C)C)cc1C,inactive,
CCCCOC(=O)CCCCC(=O)OCCCC,inactive,
COc1ccc(C(=O)Nc2nc3ccccc3c(NCc3ccccc3)c2C#N)cc1,,21.7 µM (active)
CN(C)C(=O)NC1(c2ccccc2)CCN(CC[C@@]2(c3ccc(F)c(F)c3)CN(C(=O)c3ccccc3)CCO2)CC1,inactive,
Cc1cc(Cc2ccc(N)c(C)c2)ccc1N,inactive,
Cc1cc(SC2=C(O)C[C@@](CCc3ccc(N)cc3)(C(C)C)OC2=O)c(C(C)(C)C)cc1CO,inactive,
CCCCCCC(C=O)=Cc1ccccc1,inactive,
O=C1O[C@H]([C@H](O)CO)C(O)=C1O,inactive,
CCC(C)N(C)C(=O)c1cc2ccccc2c(-c2ccccc2Cl)n1 (stereo not given),inactive,
OCC(O)CO,inactive,
CCCCc1nc2cccnc2n1Cc1ccc(-c2ccccc2-c2nnn[nH]2)cc1,inactive,
O=C(O)CC(O)(CC(=O)O)C(=O)O,inactive,
O=Cc1ccccc1C=O,inactive,
CC1(C)C(=O)NC(=O)N1CO,inactive,
CCCC[C@H]1CN(CC2CCOCC2)C(=O)OC12CCN(C1(C)CCN(C(=O)c3c(C)ncnc3C)CC1)CC2,inactive,
C#CC(O)C(CC)CCCC (stereo not given),inactive,
Cc1ccc(C(C)(C)C)c(O)c1,inactive,

# — PubChem BioAssay (EPA / NIEHS)
